Data reported in PubChem BioAssay AID1159580 (chemical genetic matrix, 2015).
The whole screen tested about 5,500 compounds, of which about 2,000 (36%) were called active. About 18% were inconclusive and are not listed. No stated cut-off is given here; in the data, active means normalized growth mostly below about 0.91 (no sharp cut-off); inconclusive means no clear call, values can overlap the other calls; inactive means mostly above about 0.92. Some of the results follow.

Assay: chemical genetic growth profiling, strain panel (AID 1159580);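 further: tested at 20 µM; growth read once vehicle control cultures reached saturation at 30 °C; 1 = growth at the plate median or of vehicle wells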
Conditions: growth OD

Measured: normalized growth

Cc1ccc(C(=O)c2ccc(CC(=O)O)n2C)cc1
inactive: S. cerevisiae deletion strains, locus YJR075W, strain HOC1, stronger effect = lower value 1.02 | S. cerevisiae deletion strains, locus YKL009W, strain mrt4, stronger effect = lower value 0.958 | S. cerevisiae deletion strains, locus YKL068W, stronger effect = lower value 0.99 | S. cerevisiae deletion strains, locus YKL085W, strain MDH1 (second series), stronger effect = lower value 0.98 | S. cerevisiae deletion strains, locus YKL085W, strain MDH1, stronger effect = lower value 0.98 | S. cerevisiae deletion strains, locus YKL160W, strain elf1, stronger effect = lower value 1.01 | S. cerevisiae deletion strains, locus YKL190W, strain CNB1, stronger effect = lower value 0.996 | S. cerevisiae deletion strains, locus YKR001C, strain vps1, stronger effect = lower value 0.946 | S. cerevisiae deletion strains, locus YKR026C, strain gcn3, stronger effect = lower value 1.01 | S. cerevisiae deletion strains, locus YKR091W, strain srl3, stronger effect = lower value 1 | S. cerevisiae deletion strains, locus YLL001W, strain dnm1, stronger effect = lower value 0.981 | S. cerevisiae deletion strains, locus YLL026W, stronger effect = lower value 1.01 | S. cerevisiae deletion strains, locus YLL041C, strain sdh2, stronger effect = lower value 1 | S. cerevisiae deletion strains, locus YLR027C, strain aat2, stronger effect = lower value 1.02 | S. cerevisiae deletion strains, locus YLR039C, strain RIC1, stronger effect = lower value 0.996 | S. cerevisiae deletion strains, locus YLR058C, strain SHM2, stronger effect = lower value 1 | S. cerevisiae deletion strains, locus YLR102C, strain apc9, stronger effect = lower value 0.973 | S. cerevisiae deletion strains, locus YLR113W, strain HOG1, stronger effect = lower value 0.991 | S. cerevisiae deletion strains, locus YLR221C, strain rsa3, stronger effect = lower value 0.971 | S. cerevisiae deletion strains, locus YLR258W, strain gsy2, stronger effect = lower value 1.01 | S. cerevisiae deletion strains, locus YLR262C, strain YPT6 (second series), stronger effect = lower value 0.994 | S. cerevisiae deletion strains, locus YLR262C, strain YPT6, stronger effect = lower value 1 | S. cerevisiae deletion strains, locus YLR268W, strain sec22, stronger effect = lower value 0.918 | S. cerevisiae deletion strains, locus YLR320W, strain mms22, stronger effect = lower value 0.958 | S. cerevisiae deletion strains, locus YLR330W, strain CHS5, stronger effect = lower value 1 | S. cerevisiae deletion strains, locus YLR342W, strain FKS1 (second series), stronger effect = lower value 0.997 | S. cerevisiae deletion strains, locus YLR342W, strain FKS1, stronger effect = lower value 1.02 | S. cerevisiae deletion strains, locus YLR357W, strain rsc2, stronger effect = lower value 1.02 | S. cerevisiae deletion strains, locus YLR370C, strain arc18, stronger effect = lower value 1 | S. cerevisiae deletion strains, locus YLR371W, strain rom2, stronger effect = lower value 0.978 | S. cerevisiae deletion strains, locus YLR384C, strain iki3, stronger effect = lower value 1.01 | S. cerevisiae deletion strains, locus YLR418C, strain cdc73, stronger effect = lower value 0.968 | S. cerevisiae deletion strains, locus YML016C, strain PPZ1, stronger effect = lower value 1.01 | S. cerevisiae deletion strains, locus YML032C, strain rad52, stronger effect = lower value 0.969 | S. cerevisiae deletion strains, locus YML120C, strain ndi1, stronger effect = lower value 0.982 | S. cerevisiae deletion strains, locus YML124C, strain tub3, stronger effect = lower value 0.981 | S. cerevisiae deletion strains, locus YMR058W, strain fet3, stronger effect = lower value 1.02 | S. cerevisiae deletion strains, locus YMR078C, strain ctf18, stronger effect = lower value 0.97 | S. cerevisiae deletion strains, locus YMR125W, strain sto1, stronger effect = lower value 1.01 | S. cerevisiae deletion strains, locus YMR129W, stronger effect = lower value 1.02 | S. cerevisiae deletion strains, locus YMR205C, strain PFK2, stronger effect = lower value 1.01 | S. cerevisiae deletion strains, locus YMR223W, strain ubp8, stronger effect = lower value 0.979 | S. cerevisiae deletion strains, locus YMR231W, strain pep5, stronger effect = lower value 1.01 | S. cerevisiae deletion strains, locus YMR307W, strain GAS1, stronger effect = lower value 0.991 | S. cerevisiae deletion strains, locus YNL067W, strain RPL9B, stronger effect = lower value 1 | S. cerevisiae deletion strains, locus YNL071W, strain lat1, stronger effect = lower value 1.02 | S. cerevisiae deletion strains, locus YNL153C, strain GIM3, stronger effect = lower value 1 | S. cerevisiae deletion strains, locus YNL183C, strain NPR1, stronger effect = lower value 0.928 | S. cerevisiae deletion strains, locus YNL209W, strain ssb2, stronger effect = lower value 1.02 | S. cerevisiae deletion strains, locus YNL233W, strain BNI4, stronger effect = lower value 1 | S. cerevisiae deletion strains, locus YNL248C, strain rpa49, stronger effect = lower value 1.02 | S. cerevisiae deletion strains, locus YNL250W, strain rad50, stronger effect = lower value 0.987 | S. cerevisiae deletion strains, locus YNL271C, strain bni1, stronger effect = lower value 0.968 | S. cerevisiae deletion strains, locus YNL298W, strain CLA4, stronger effect = lower value 0.95 | S. cerevisiae deletion strains, locus YNL307C, strain MCK1, stronger effect = lower value 0.956 | S. cerevisiae deletion strains, locus YNL322C, strain KRE1 (second series), stronger effect = lower value 1.03 | S. cerevisiae deletion strains, locus YNL322C, strain KRE1, stronger effect = lower value 1 | S. cerevisiae deletion strains, locus YNR049C, strain mso1, stronger effect = lower value 1 | S. cerevisiae deletion strains, locus YNR052C, strain pop2, stronger effect = lower value 0.978 | S. cerevisiae deletion strains, locus YOL006C, strain TOP1, stronger effect = lower value 0.969 | S. cerevisiae deletion strains, locus YOL012C, strain htz1 0.918 | S. cerevisiae deletion strains, locus YOL147C, strain pex11, stronger effect = lower value 0.974 | S. cerevisiae deletion strains, locus YOR001W, strain rrp6, stronger effect = lower value 0.975 | S. cerevisiae deletion strains, locus YOR061W, strain CKA2, stronger effect = lower value 1 | S. cerevisiae deletion strains, locus YOR069W, strain VPS5, stronger effect = lower value 0.997 | S. cerevisiae deletion strains, locus YOR070C, strain gyp1, stronger effect = lower value 1.02 | S. cerevisiae deletion strains, locus YOR080W, strain dia2, stronger effect = lower value 1.02 | S. cerevisiae deletion strains, locus YOR083W, strain WHI5, stronger effect = lower value 0.974 | S. cerevisiae deletion strains, locus YOR106W, strain vam3, stronger effect = lower value 1.04 | S. cerevisiae deletion strains, locus YOR136W, strain idh2, stronger effect = lower value 0.989 | S. cerevisiae deletion strains, locus YOR144C, strain elg1, stronger effect = lower value 0.979 | S. cerevisiae deletion strains, locus YOR184W, strain ser1, stronger effect = lower value 0.956 | S. cerevisiae deletion strains, locus YOR231W, strain MKK1, stronger effect = lower value 0.987 | S. cerevisiae deletion strains, locus YOR265W, strain rbl2, stronger effect = lower value 1.01 | S. cerevisiae deletion strains, locus YOR270C, strain vph1, stronger effect = lower value 0.934 | S. cerevisiae deletion strains, locus YOR290C, strain snf2, stronger effect = lower value 1.01 | S. cerevisiae deletion strains, locus YOR316C, strain cot1, stronger effect = lower value 0.974 | S. cerevisiae deletion strains, locus YPL051W, strain arl3, stronger effect = lower value 1.01 | S. cerevisiae deletion strains, locus YPL055C, strain LGE1, stronger effect = lower value 1.02 | S. cerevisiae deletion strains, locus YPL078C, strain atp4, stronger effect = lower value 0.995 | S. cerevisiae deletion strains, locus YPL106C, strain sse1, stronger effect = lower value 1.03 | S. cerevisiae deletion strains, locus YPL240C, strain hsp82, stronger effect = lower value 1.03 | S. cerevisiae deletion strains, locus YPL241C, strain CIN2, stronger effect = lower value 1 | S. cerevisiae deletion strains, locus YPL256C, strain CLN2, stronger effect = lower value 0.969 | S. cerevisiae deletion strains, locus YPR119W, strain clb2, stronger effect = lower value 0.975 | S. cerevisiae deletion strains, locus YPR141C, strain kar3, stronger effect = lower value 0.985 | S. cerevisiae deletion strains, locus YPR163C, strain tif3, stronger effect = lower value 0.984 | S. cerevisiae deletion strains, locus YPR167C, strain met16, stronger effect = lower value 0.973 | S. cerevisiae deletion strains, strain wtn01, stronger effect = lower value 0.973 | S. cerevisiae strains, strain wild type, stronger effect = lower value 1
